# Measured values taken from PubChem BioAssay (NCATS).
# Inconclusive results are not listed. Unmarked numbers belong to inactive results. Calls of active or inactive are those of the source. The call rests on the fitted dose curve; in most records, active means well fitted activation curve with a large enough effect; inconclusive means small, poorly fitted or top-dose-only effect; inactive means flat fitted curve, though single readings scatter. Bridge positions count the residues as written; N and C are the ends. Square brackets hold non-standard residues; d marks the D form. Side chains are listed from the residue outwards. Peptide text beside a SMILES is read from it. * marks the point of attachment. Phg(4-OMe) = COc1ccc([C@H](N)C(=O)O)cc1; d(aIle) = CC[C@H](C)[C@@H](N)C(=O)O; d(aThr) = C[C@@H](O)[C@@H](N)C(=O)O; NMeF = CN[C@@H](Cc1ccccc1)C(=O)O; Isobutyryl = CC(C)C(=O)*
# Assay: qHTS for Activators of p53 Stress Response Pathway screened against the NCATS CANVASS Library (AID 1347388); on activation: 0% is about no effect
# Settings: p53RE-bla HCT-116, beta-lactamase reporter, 16 h; series mostly up to 46.1 µM; activation: at the top concentration
# Description: Natural products and their derivatives continue to be wellsprings of nascent therapeutic potential. However, many laboratories have limited resources for biological evaluation, leaving their previously isolated or synthesized compounds largely or completely untested. To address this issue, the Canvass library of natural products was assembled (https://tripod.nih.gov/canvass), in collaboration with academic and industry researchers, for quantitative high-throughput screening (qHTS) across a diverse set of cell-based and biochemical assays. The pure (>85% purity by liquid chromatography/mass spectrometry [LC/MS]) Canvass library of 346 natural products were submitted by 45 academic laboratories and companies around the world. We collected pure natural products to circumvent deconvolution and structure elucidation due to time and resource limitations. The library was formatted into 1536-well plates and evaluated in 50 qHTS (in an 11-pnt concentration series) bioassays with broad scope of disease-relevant mechanisms. The resulting data set from 50 different assays was then systematically analyzed to identify overall trends and specific natural products with interesting biological activities. Reported herein are the results of each individual qHTS and their corresponding assay protocol. This assay measures compound activation of the p53 signaling pathway in cells using a beta-lactamase reporter gene. The p53RE-bla HCT-116 cell line (Invitrogen) contains a stably integrated beta-lactamase reporter gene under control of the p53 response elements. The activation of the report gene under culture conditions can be detected by fluorescence intensity. National Center for Advancing Translational Sciences (NCATS), Rockville, MD National Institute of Health (NIH), Bethesda, Maryland
# p53-screen protocol: 1. In black-clear bottom 1536-well plate, 5 uL of p53RE-bla HCT-116 cell suspension was dispensed using a Multidrop Combi (Thermo Fisher Scientific) at a final concentration of 4000 cells / well. 2. The assay plates were incubated for 5 hours at 37C, 5% CO2. 3. […] of compounds (in DMSO; columns 5-48), vehicle control DMSO, and positive control were pin transferred into the assay plates using the Kalypsis pin tool (Wako USA) equipped with a 1536-well pin heads. This yields a final CANVASS compound concentration of 0.4 nM - […]. 4. The assay plates were incubated for 16 hours at 37C, 5% CO2. 5. After incubation, 1 uL of CCF4 dye was added per well using the BioRAPTR dispenser 6. The plates were incubated for 2 hours at room temperature. 7. The fluorescence readout was obtained using the EnVision microplate reader (PerkinElmer) equipped with a 405 nm excitation and 460 nm and 530 nm emission filters. The ratio of 460 nm / 530 nm readout was calculated and used for data analysis. 8. To access cellular viability and compound toxicity, 4 uL of CellTiter-Glo was added to the wells using the BioRAPTR dispenser. 9. The assay plates were further incubated for 30 minutes at room temperature. 10. Luminescence signal was obtained using the ViewLux plate reader (PerkinElmer) using the clear emission filter and 1x binning, 2 second exposure settings.
# Potency means the concentration at half of the fitted maximal effect.
SMILES,activation,Potency
CC(=O)c1c(C)cc2c(c1O)C(=O)c1c(O)cc(O)cc1C2=O,1.03%,–
C/C=C/[C@H]1[C@H]2C(=O)c3c(O)c(C)c(O)c(C)c3[C@]1(C(=O)O)C(=O)C=C2C,-3.35%,–
O[C@H]1C=C2[C@H]3CN(Cc4cc5c(cc43)OCO5)[C@H]2C[C@@H]1O,-3.06%,–
C/C=C/C(=O)C1(O)CC2CC(C(=O)O)CC(C)C2C1C1=C2C(=O)NC(=O)C2=C(CCCCC)C(C)O1 (stereo not given),–,7.41 µM (active)
CC1=C(C)C(=O)OC(C(C)C2(O)CCC3C4C5OC5C5(O)CC=CC(=O)C5(C)C4CCC32C)C1 (stereo not given),-8.15%,–
COC1C(C)OC(OCC23C[C@@H]4[C@H](C)CC[C@H]4C4(C=O)CC2C=C(C(C)C)C34C(=O)O)[C@@H](O)[C@H]1O (stereo not given in full),-1.48%,–
C=C[C@]1(C)CC[C@@H]([C@H](C)C(=O)/C=C/C(C)(C)O)O1,-2.41%,–
O=C1OC(CCO)c2cccc(O)c21 (stereo not given),-1.03%,–
CC1=C2CC[C@]3(C)[C@H](CC=C4[C@@H]5CC(C)(C)CC[C@@H]5C(=O)[C@H](O)[C@]43C)[C@@]2(C)C=C(O)C1=O,4.25%,–
COC(=O)[C@@]1(C)CCC[C@]2(C)c3cc(OC)ccc3CC[C@@H]12,4.51%,–
C[C@]12CCC[C@](C)(C(=O)O)[C@@H]1CC[C@@]1(C)c3cocc3CC[C@H]21,-2.09%,–
CN1CC[C@]23c4ccccc4N[C@H]1[C@]21CCN(C)[C@H]3Nc2ccccc21,-3.48%,–
C=C[C@]1(C)CC[C@@H]([C@H](C)C(=O)CC=C(C)C)O1,3.17%,–
CO[C@H]1[C@@H](OC(=O)/C(C)=C\[C@@H]2O[C@@H]2[C@H]2O[C@H]2C)[C@H](O)[C@H](OCC23C[C@@H]4[C@H](C)CC[C@H]4C4(C=O)CC2C=C(C(C)C)C34C(=O)O)O[C@@H]1C (stereo not given in full),0.482%,–
C[C@@]12C[C@@H](C[C@@H]3C(=O)O[C@@H](c4ccoc4)[C@H](OC(=O)c4ccccc4)[C@@H]31)OC2=O,-4.84%,–
COC(=O)C1=C[C@]23C[C@@H](C)CC[C@@H]2[C@@]2(C)CC[C@@H](C(C)C)[C@@](O)(O3)[C@@H]12,1.37%,–
CCC(=O)N[C@@H](C[C@H](C)C(Cl)(Cl)Cl)C(=O)N1C(=O)C=C(OC)[C@@H]1CC(C)C,11.9%,–
C=CC(C)(C)C(=O)[C@@H](C)[C@@H]1CC[C@@](C)(C=C)O1,2.97%,–
COc1ccc([C@@H]2c3cc4c(cc3C[C@H](C)C2C)OCO4)cc1OC (stereo not given in full),–,7.41 µM (active)
COc1cc2ccc(=O)oc2c(O)c1O[C@@H]1O[C@H](CO)[C@@H](O)[C@H](O)[C@H]1O,6.84% [at 27.5 µM],–

SMILES,activation,Potency
C/C1=C/[C@@H](C)[C@H](O)[C@@H](O)/C=C/CC/C=C/C(=O)O[C@@H]1[C@H](C)C(=O)CCCC1CC(=O)NC(=O)C1,10.6%,–
CN1CCc2cc3c(c4c2C1(C)C(=O)c1cc(O)ccc1-4)OCO3 (stereo not given),22.2%,–
C/C(=C\[C@H](C)C(=O)CCCC1CC(=O)NC(=O)C1)[C@@H]1OC(=O)/C=C/CC/C=C/[C@H](O)[C@@H](O)[C@@H]1C,-15.7%,–
O=Cc1ccc2n1C[C@]1(C[C@H](O)[C@@H](CO)O1)OC2,2.46%,–
C/C=C/c1cc2c(c(=O)o1)C(=O)[C@@H](O)[C@H](C)O2,–,37.1 µM (active)
C[n+]1cc2cc(C(N)=O)[nH]c3c(=N)c(Cl)c(N)c1c23,25.1%,–
COc1cc2c(cc1OC)[C@@H](c1ccc3c(c1)OCO3)C(C)C(C)C2=O (stereo not given in full),14.9%,–
C[C@H]1C=C[C@H]2CCCC[C@@H]2[C@H]1C(=O)[C@H]1CC2=C(C(=O)O)CCN2C1=O,14.6%,–
CC1=C[C@H]2[C@H]3C(=O)C(c4ccc(O)cc4)=C[C@@]3(c3ccc(O)cc3)[C@@H]1C(=O)[C@]2(C)O,–,0.331 µM (active)
CO[C@@H]1[C@H](O)[C@@H](C)O[C@@H](OC[C@@H]2C(C)OC(=O)/C=C/[C@H](C)C(O[C@@H]3O[C@H](C)CC4(OC(=O)O[C@@H]4C)C3O)[C@@H](C)CC(C)C(=O)/C=C/[C@H]3OC23)[C@@H]1OC (stereo not given in full),22.4%,–
C[C@@]1(CCC(=O)Nc2c(O)ccc(C(=O)O)c2O)C(=O)C=C[C@]23C[C@H]4C[C@H](O[C@@]4(C)C2)C31 (stereo not given in full),-1.23%,–
O=C1CC(c2ccc(O)cc2)Oc2cc(O)ccc21 (stereo not given),1.3%,–
CC(C)=CCCC(C)(O)[C@H]1CC=C(C)C(O)C1 (stereo not given in full),1.71%,–
COc1ccc2[nH]c3c(c2c1)CCN1C[C@H]2C[C@@H](OC(=O)c4cc(OC)c(OC)c(OC)c4)[C@H](OC)[C@@H](OC)[C@H]2C[C@H]31,3.34%,–
CC[C@H](C)[C@H]1NC(=O)[C@@H](NC(=O)C(C)C)[C@@H](C)OC(=O)[C@H](COC(=O)CNC(C)=O)NC(=O)[C@@H]([C@@H](C)O)NC(=O)[C@H](Cc2ccccc2)N(C)C(=O)[C@H](c2ccc(OC)cc2)NC1=O (Isobutyryl-T[d(aIle)][Phg(4-OMe)][NMeF][d(aThr)]S([Gly-Ac]); ester 1-C),1.48%,–
C=C(C)C(=O)O[C@H]1C[C@@]2(C)OC(=CC2=O)/C(C)=C\[C@H]2OC(=O)C(=C)[C@H]12,-4.22%,–
COc1ccc([C@@H]2CC(=O)c3c(cc(O)c(C/C=C(\C)CCC=C(C)C)c3O)O2)cc1,21.1% [at 9.19 µM],–
COC12OC1(C13OC1(OC)C(=O)c1cc4cc(C)oc(=O)c4c(O)c1C3O)C(O)c1c(cc3cc(C)oc(=O)c3c1O)C2=O (stereo not given),18.3%,–
CN1CC[C@]2(c3cccc4c3N[C@H]3N(C)CC[C@@]43[C@]34CCN(C)[C@H]3Nc3ccccc34)c3ccccc3N[C@H]12,3%,–
CC[C@H]1[C@H](C)[C@H](c2cc(OC)c(OC)cc2OC)[C@@H](C)[C@H](c2cc(OC)c(OC)cc2OC)[C@@]12C=C(OC)C(=O)C=C2OC,9.96%,–
